# Test results published in PubChem BioAssay AID504397 (Broad Institute, 2011).
# Measured potencies and affinities stand elsewhere. Activity calls are given as the source filed them. How the calls were made is not given here.
# Test: toxicity toward cultured mammalian cells – cell-based, plate reader, cherry-pick samples, cytotoxicity control, dose response (AID 504397)
# Conditions: plate reader viability; series mostly up to 35 µM
row,SMILES,outcome
1,CC1(c2ccc(OCC#N)cc2)C=C(c2ccc(OCC#N)cc2)n2nc(C(F)(F)F)nc2N1 (stereo unspecified),inactive
2,CCn1cc(/C=C(\NC(=O)c2ccccc2Cl)C(=O)N2CCOCC2)c2ccccc21,inactive
3,CCOc1ccc(N(Cc2ccc(OC)cc2)C(=O)c2ccco2)cc1,inactive
4,COc1ccc(-n2c(SCc3ccc([N+](=O)[O-])cc3)nnc2-c2ccc(C)cc2)cc1,inactive
5,Cc1ccc(OCCn2c3ccccc3n3nc(C)c(=O)nc23)cc1,inactive
6,CN(C)CCN(C(=O)c1ccc2ccccc2c1)c1nc2ccc(F)cc2s1,inactive
7,COc1ccccc1N1CCN(c2ncc(C(=O)N3CCN(c4cccc(Cl)c4)CC3)c3ccccc23)CC1,inactive
8,CCn1cc(/C=C(\NC(=O)c2ccccc2)C(=O)N2CCOCC2)c2ccccc21,inactive
9,CCOc1ccc(-n2c(SCc3ccc([N+](=O)[O-])cc3)nnc2-c2ccc(OC)cc2)cc1,inactive
10,O=c1c(-c2ccccc2)c(O)c2ccccc2n1-c1ccccc1,inactive
11,COC(=O)C1CCCN1S(=O)(=O)c1ccc2ccccc2c1 (stereo unspecified),inactive
12,O=C(c1cc(-c2ccccc2)nc2ccccc12)N1CCN(c2ccccn2)CC1,inactive
13,CC1CCN(Cc2c(C(=O)N/N=C/c3cccc(C(F)(F)F)c3)nnn2-c2nonc2N)CC1,inactive
14,Cc1ccc(C(=O)c2c3ccc(C(F)(F)F)cc3nn2CCC(N)=O)cc1,inactive
15,O=C(C(Cc1ccccc1)N1C(=O)c2ccccc2C1=O)N1c2ccccc2CCc2ccccc21 (stereo unspecified),inactive
16,CCn1cc(/C=C(\NC(=O)c2ccccc2F)C(=O)N2CCCC2)c2ccccc21,inactive

row,SMILES,outcome
1,Nc1nonc1-n1nnc(C(=O)N/N=C/c2cccc(Cl)c2)c1CSc1ccc(Cl)cc1,inactive
2,O=C(c1cnc2n(c1=O)CCS2)N1CCN(C(c2ccccc2)c2ccc(Cl)cc2)CC1 (stereo unspecified),inactive
3,CCOc1cc(S(=O)(=O)N(Cc2ccccc2)Cc2ccccc2)c(OCC)cc1-n1cnnn1,inactive
4,Cc1cccc(Nc2ccccc2C(=O)OCC(=O)N(C)C2CCS(=O)(=O)C2)c1C (stereo unspecified),inactive
5,CCOC(=O)[C@@H]1[C@H]2COc3ccc(Br)cc3[C@@H]2N2C(=O)N(c3cccc(Cl)c3)C(=O)[C@]12C,inactive
6,Cc1cccc(-c2nnc(SCc3ccc(C#N)cc3)n2Cc2ccco2)c1,inactive
7,CCOC(=O)c1cc(-c2ccccc2)sc1NC(=O)C(C)Sc1nnnn1C (stereo unspecified),inactive
8,COc1cccc(/C=N/NC(=O)c2nnn(-c3nonc3N)c2C(C)C)c1OCc1ccc(F)cc1,inactive
9,COc1cccc(-c2c(C(=O)N/N=C/c3sccc3C)nnn2-c2nonc2N)c1,inactive
10,Nc1nnnn1/N=C/c1ccccc1OCc1ccc(Cl)cc1Cl,inactive
11,COc1ccc(-n2nc(C(=O)NCC(=O)N3CCC(C)CC3)c3ccccc3c2=O)cc1,inactive
12,CN(C)CCCN(C(=O)c1cc(-c2cccs2)nc2ccccc12)c1nc2ccc(F)cc2s1,inactive
13,CC(=O)c1ccc(-c2ccc(C(=O)N3CCC(C(N)=O)CC3)o2)cc1,inactive
14,CN(C(=O)COC(=O)c1cc([N+](=O)[O-])ccc1Sc1ccccc1)C1CCS(=O)(=O)C1 (stereo unspecified),inactive
15,CS(=O)(=O)c1ccc(C(=O)OCC(=O)N(CCc2ccccc2)Cc2ccccc2)cc1,inactive
